# Hits are enriched below; roughly 7.4% of the tested compounds scored in any of these assays.
# NPC1 promoter act: activates the NPC1 promoter | Potency, µM (titrated, usually from 9.22 µM), inactives show at the highest dose activation, actives largely listed as activators | Huh7 NPC1 promoter luciferase reporter, 24 h | actives 2.4% (n = 320,000); note: % of control where 0% means no effect; nearly all actives have a fitted effect of over 60% in size
#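 Stably transfected Huh7 (NPC1 promoter→luciferase), 1500 cells/well in Opti-MEM + 10% FBS, 2 h settle, then compound 24 h at 37 °C. Luminescence after 10 min with Amplite reagent.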
# SMN2 splice up: increases expression of the SMN2 splice variant; AID 1458; Potency, µM (top dose mostly 46.1 µM), for inactives: at the highest dose activity change, positive = activation, most hits filed as activators; actives 2.8% (n = 210,000); HEK293 SMN2-luciferase splicing reporter, luminescence, 30-36 h; note: % of control where 0% means no effect; nearly all actives have a fitted effect of over 55% in size
#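 HEK293 cells carry an SMN2 […]–luciferase reporter in which exon 7 inclusion puts luciferase in frame. Cells were plated 10-12 h before compound addition, then incubated 30-36 h at 37C. ONE-Glo luminescence was read; sodium butyrate at 4.5 mM final served as control.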
# ELG1 genotox: inducers of genotoxicity in HEK293T ELG1-luciferase cells | Potency, µM (top dose mostly 46 µM), without a hit: top-dose activity change, positive = activation, actives largely listed as activators | AID 504466 | actives 1.3% (n = 330,000) | HEK293T ELG1-luciferase reporter, luminescence, 16 h; note: % of control where 0% means no effect; nearly all actives have a fitted effect of over 60% in size
#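 Genotoxic stress is detected as increased luminescence from luciferase-tagged ELG1 in HEK293T cells, measured with ONE-Glo after a 16 hr treatment at 37 °C.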
# Rab9 promoter act: activates the Rab9 promoter; Huh7 Rab9 promoter-luciferase reporter, luminescence, 24 h; Potency, µM (top dose mostly 9.22 µM), without a hit: at the highest dose activation, negative = inhibition, most hits filed as activators; actives 2.8% (n = 320,000); AID 485297; note: % of control where 0% means no effect; nearly all actives have a fitted effect of over 60% in size
#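 Huh7 cells stably carrying Rab9 promoter–luciferase reporter, plated 1500 cells/well, compound added after 2 h and incubated 24 h at 37 °C; luciferase luminescence then read after 10 min with detection reagent.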
# FLuc counter: firefly luciferase modulation, counter-screen for miR-21 project; P08659; AID 588342; Potency, µM (doses to about 57.5 µM), without a hit: top-dose activity change, negative = inhibition, actives largely listed as inhibitors; actives 6.9% (n = 360,000); purified FLuc, Km substrates, luminescence inhibition;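 note: plate controls were vehicle for no effect and reference inhibitor for full effect; nearly all actives have a fitted effect of over 55% in size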
# Target sequence (P08659 whole entry, looked up): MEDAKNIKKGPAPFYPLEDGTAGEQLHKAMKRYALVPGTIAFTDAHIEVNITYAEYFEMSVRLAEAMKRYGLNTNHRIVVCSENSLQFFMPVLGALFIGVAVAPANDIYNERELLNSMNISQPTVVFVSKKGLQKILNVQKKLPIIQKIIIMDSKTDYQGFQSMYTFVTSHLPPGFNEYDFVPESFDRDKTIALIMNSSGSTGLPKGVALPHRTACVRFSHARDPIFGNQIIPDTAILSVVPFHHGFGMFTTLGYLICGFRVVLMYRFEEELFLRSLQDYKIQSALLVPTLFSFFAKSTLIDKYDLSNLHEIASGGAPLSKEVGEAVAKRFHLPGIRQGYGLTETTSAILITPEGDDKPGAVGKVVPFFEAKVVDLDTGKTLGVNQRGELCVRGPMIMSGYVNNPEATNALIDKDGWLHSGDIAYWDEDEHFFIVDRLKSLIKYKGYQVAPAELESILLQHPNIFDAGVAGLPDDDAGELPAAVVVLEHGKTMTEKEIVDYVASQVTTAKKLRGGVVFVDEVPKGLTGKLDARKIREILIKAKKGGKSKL
#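 Biochemical qHTS of compounds, final roughly 60 µM downward over six points, against 10 nM purified firefly luciferase using Km concentrations of substrates (10 uM D-luciferin, 10 uM ATP) in Tris acetate pH 7.5 buffer; luminescence output.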
# Starred values were filed as active, the others as inactive; ? = inconclusive; . = no result shown; [ ] = dose if it differs, or a comment. Calls come from the whole dose curve; as a rule, active = well fitted curve in the direction sought with a large enough effect; inconclusive = small, poorly fitted or top-dose-only effect, or another doubt; inactive = no such curve, though single readings can be large; an effect the other way counts as inactive or inconclusive. Potency is the fitted concentration of half-maximal effect.
SMILES,NPC1 promoter act,SMN2 splice up,ELG1 genotox,Rab9 promoter act,FLuc counter
CC(O)C(=O)N/N=C/c1cccc2ccccc12 (configuration not stated),-3%,43%,-1%,-2%,-15%
COc1cccc(-c2nnc(-c3ccc(C)o3)o2)c1,1.1µM*,2.8µM*,?,0.71µM*,1.7µM*
CCc1ccc(C(=O)COC(=O)c2cccs2)cc1,2.5µM*,-11%,4.5µM*,1.4µM*,0.19µM*
COC(=O)c1ccc(N=NNc2ccc(C(=O)OC)cc2)cc1,?,?,18µM*,?,?
O=C(COc1cc2oc(=O)cc(-c3ccccc3)c2cc1Cl)NCCN1CCOCC1,1%,.,-3%,0%,-1%
COC(=O)C(C)N1C(=O)S/C(=C/c2cc(C)n(-c3ccccn3)c2C)C1=O (configuration not stated),1.6µM*,-42%,2.6µM*,0.89µM*,3µM*
CN(C)c1ccc(NC(=O)Cn2c(SCc3ccccc3F)nc3cccnc32)cc1,.,.,.,.,0%
Cc1ccccc1Nc1nnc(SCC(=O)NCc2ccco2)s1,1%,6%,0%,4%,3%
N#Cc1ccccc1OCC(=O)N1CCN(c2ccccc2F)CC1,.,-25%,.,.,0%
COc1cccc(NC(=O)c2ccc(OC(F)(F)F)cc2)c1,4µM*,.,?,1.8µM*,2.4µM*
COc1c(-c2ccc(O)cc2)oc2cc(O)cc(O)c2c1=O,-7%,.,16%,0%,-11%
Cc1cc(C(=O)COC(=O)c2ccc(N)c([N+](=O)[O-])c2)c(C)n1Cc1ccc2c(c1)OCO2,26%,.,7%,3%,?
COc1c(OC(C)=O)ccc(/C=C/c2ccc3cccc(OC)c3n2)c1[N+](=O)[O-],22%,23%,6%,21%,12µM*
N#Cc1cnc(NCc2ccc(Cl)cc2Cl)nc1,0%,.,5%,-2%,-3%
CC(C)(C)c1cc(NCc2ccccn2)n2ncc(-c3ccccc3)c2n1,23%,.,-2%,17%,17µM*
COC(=O)N/N=C(\C)c1cccs1,-2%,.,7%,-5%,4%
COc1ccccc1OCCCC(=O)Nc1nccs1,?,.,?,2.2µM*,12µM*
CCOc1ccccc1-c1nc(-c2ccc(-c3ccccc3)nc2OCC)no1,.,1%,.,.,0%
O=C(c1cc2cc([N+](=O)[O-])ccc2oc1=O)N1CCOCC1,-32%,.,-3%,-33%,2.4µM*
Cc1cc(C(=O)CSc2nnc(-c3ccc(OC(F)F)cc3)o2)c(C)n1Cc1cccs1,-4%,12%,0%,-3%,0%
O=c1c2cnn(-c3ccccc3)c2ncn1Cc1cccnc1,2%,-10%,-7%,-7%,-2%
CCc1c(C)nc2[nH]nc(-c3ccccc3C)n2c1=O,1%,20%,2%,0%,?
O=C(CSc1nnc(NC(=O)c2ccccc2F)s1)NCC1CCCO1 (configuration not stated),?,.,?,?,12µM*
Cc1cccc(S(=O)(=O)Nc2cccc(-c3ccc(N4CCCCC4)nn3)c2)c1,.,.,.,.,3.4µM*
COc1ccccc1NC(=S)NC1CCCCCC1,-1%,.,-3%,0%,?
SMILES,NPC1 promoter act,SMN2 splice up,ELG1 genotox,Rab9 promoter act,FLuc counter
CN(C)c1ccc(C#Cc2ccc3cc(CCCO)oc(=O)c3c2)cc1,2.8µM*,.,?,1%,1.7µM*
COc1ccc(-c2csc(-c3cccnc3)n2)cc1C,?,.,?,2.8µM*,7.6µM*
O=C1c2cccc3cccc(c23)C(=O)N1CCc1ccccc1,26%,14µM*,4%,?,13µM*
O=C(/C=C/c1ccccc1[N+](=O)[O-])Nc1ccccc1,2µM*,14µM*,?,0.71µM*,6µM*
CCCCN1C(=O)C(=O)N(CC(=O)Nc2ccccc2C(=O)OCC)C1=O,-1%,.,-1%,5%,9%
COc1ccc(NC(=O)COc2ccc(/C=N/O)cc2OC)cc1,?,.,?,?,21µM*
Clc1ccc(OCc2nc(-c3ccncc3)no2)c(Cl)c1,0.89µM*,16µM*,7.3µM*,0.63µM*,2.1µM*
COc1ccc(C(=O)Nn2c(SCc3cccc([N+](=O)[O-])c3)nc3ccccc3c2=O)cc1,4µM*,.,0.73µM*,3.5µM*,5.4µM*
CSCCC(NC(=O)OC(C)(C)C)C(=O)Oc1ccc2c(=O)c(-c3ccc4c(c3)OCCO4)coc2c1 (configuration not stated),1.4µM*,18µM*,?,0.79µM*,11µM*
COc1ccc(N(C)C(=O)c2cn(CC(C)C)c(=O)c3cc(OC)c(OC)cc23)cc1,-2%,.,-5%,3%,6%
Cc1ccc(C(=O)O)c(C(=O)Nc2nc3ccccc3s2)c1,19%,.,6%,20%,15µM*
Cc1ccc(C(=O)NNC(=O)c2ccco2)cc1,?,13µM*,?,?,17µM*
C#CC(C)(C)NS(=O)(=O)c1cc(-c2nnc(Nc3ccc(C)cc3)c3ccccc23)ccc1C,.,9%,.,.,2.7µM*
CCn1cc(Cl)c(C(=O)Nc2cccc(C(F)(F)F)c2)n1,9%,-6%,-14%,28%,?
O=C(OCC(=O)N1CCc2ccccc21)c1cccnc1,0%,.,4%,-7%,?
N#Cc1cc2c(nc1SCC(=O)Nc1sc3c(c1C#N)CCC3)CCC2,?,5%,13%,?,2%
CCCCC(=O)N(CCOC)c1nnc(-c2ccc(OC)cc2)s1,2%,?,0%,3%,7%[2.3 µM]
CCCCN(C)CCCNC(=O)CN1C(=O)COc2ccc(S(=O)(=O)N3CCC(C)CC3)cc21,.,-2%,.,.,-1%
C=CCNC(=O)COc1ccc(Br)cc1Cl,?,?,14%,?,17µM*
O=C(Nc1ccc(O)c(C(=O)O)c1)Oc1ccccc1,1%,.,3%,12%,13µM*
C/C(NC(=O)c1ccccc1F)=C1\C(=O)C[C@@H]2[C@H]1C2(C)C,?,.,?,?,15µM*
O=C(Nc1ccc(CN2CCCCC2)cc1)c1sc2ccccc2c1Cl,25%,.,13%,15%,13µM*
COc1ccc(NCC(=O)N/N=C/c2ccc3c(c2)OCCO3)cc1,2%,?,-1%,-3%,19µM*
O=C(OCc1ccc(F)cc1)c1ccc2ccccc2n1,1%,12%,3%,0%,19µM*
CC(C)c1onc(C(=O)N(C)C2CCCCC2)c1[N+](=O)[O-],0%,.,-2%,3%,-3%
CCN(CC)C(=O)Cn1c(SCC(=O)Nc2ccc(F)cc2)nc2ccccc21,.,.,.,.,-1%
N#CC1=C2Sc3ccccc3N2CCCC1=O,?,6%,?,?,-19%

# High-throughput results deposited in PubChem by National Center for Advancing Translational Sciences (NCATS).
